PubChem BioAssay AID1159568 (Broad Institute, 2015)
Measured potencies and affinities stand elsewhere. Results filed as inconclusive are left out.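 How the source made its calls: active means signal loss with an EC50 at or below twice the highest valid dose for that sample; inconclusive means flat curve with 30 to 70% inhibition, or poor fit; inactive means the rest.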

Assay: P. falciparum Dd2 growth inhibitors, dose response, SYBR Green, dry powder samples, set 9 (AID 1159568)
Settings: P. falciparum Dd2 in erythrocytes, 72 h; series mostly up to 19.5 µM; activity change, negative = inhibition: at the top concentration

Activity change, negative = inhibition, inactive:
COc1ccc(CNC(=O)C[C@H]2CC[C@@H](NC(=O)CN(C)C)[C@H](CO)O2)cc1 -8.93%
Cc1noc(C)c1S(=O)(=O)N(C)C[C@H]1OCc2cn(nn2)CCCC(=O)N([C@@H](C)CO)C[C@@H]1C -9.44%
C[C@H]1CN([C@@H](C)CO)C(=O)CCCn2cc(nn2)CO[C@H]1CN(C)C(=O)Nc1cccc2ccccc12 0.508%
COCC(=O)N1C[C@H](C)[C@@H](OC)CN(C)C(=O)c2ccc(NC(=O)Nc3cccc(F)c3)cc2OC[C@@H]1C 4.93% [at 6.8 µM]
COc1cccc(NC(=O)N[C@@H]2CC[C@H](CC(=O)N3CCN(C)CC3)O[C@@H]2CO)c1 3.98%
CC(C)[C@@H]1COCc2cnnn2CCC[C@H](C)C(=O)N1 0.842%
COc1ccc(NC(=O)N(C)C[C@H]2Oc3ccc(NC(=O)CCN4CCOCC4)cc3C(=O)N([C@H](C)CO)C[C@@H]2C)cc1 -2.62%
O=C(NCc1ccc2c(c1)OCO2)[C@@H]1[C@@H](CO)[C@@H]2Cn3c(cccc3=O)[C@H]1N2Cc1cncnc1 2.33%
